tim10-1 inh: growth inhibitors of tim10-1 mutant yeast, primary screen, luminescence, uHTS; AID 463190, 2010; inhibition, % at 20 µM; 330,000 compounds, 2.2% hits; S. cerevisiae tim10-1 ts strain growth, BacTiter-Glo, 24 h;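 active means inhibition of at least 40%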;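 further: mutant grown at 25 °C; 0% = DMSO wells with yeast and 100% = wells holding no yeast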
Rce1 inhib: yeast Rce1p protease inhibitors, primary screen, biochemical, fluorescence, cell-free homogeneous. AID 2563, 2010. calls only. yeast membranes, quenched prenylated peptide cleavage fluorescence. 290,000 compounds, 0.27% hits;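 active means fall in fluorescence gain of 50% or more versus controls, with final raw signal at or below 3038400; inconclusive means same 50% fall but final raw signal above 3038400; inactive means fall in fluorescence gain under 50%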;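 further: plate controls were neutral control wells for no effect and wells lacking membranes for full effect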
Target sequence (Q03530 whole entry, looked up): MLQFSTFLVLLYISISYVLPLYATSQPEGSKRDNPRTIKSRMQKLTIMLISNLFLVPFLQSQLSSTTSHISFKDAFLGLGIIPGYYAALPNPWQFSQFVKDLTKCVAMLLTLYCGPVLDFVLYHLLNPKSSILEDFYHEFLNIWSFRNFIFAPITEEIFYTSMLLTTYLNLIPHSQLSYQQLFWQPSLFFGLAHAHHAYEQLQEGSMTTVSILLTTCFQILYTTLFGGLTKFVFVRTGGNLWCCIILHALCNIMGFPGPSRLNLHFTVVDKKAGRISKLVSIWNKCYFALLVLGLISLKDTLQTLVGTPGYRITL
PfHsp90 yeast 2: growth inhibition of PfHsp90-expressing yeast, primary screen, antimalarial PfHsp90 inhibitor project, S. cerevisiae, BacTiter-Glo luminescence, single point, set 2 | BacTiter-Glo ATP, 48 h; yeast lacking PDR1 and PDR3 efflux regulators | AID 504621, 2011 | 310,000 compounds, 0.32% hits | inhibition, % at 9.4 µM;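 active means every replicate shows inhibition above about 80%, whatever the replicate mean, limit read from the data; inconclusive means mean inhibition reaches the set limit but some replicate falls short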;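 further: 0% = DMSO neutral controls and 100% = 20 µM radicicol positive controls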
TIM10 inh: growth inhibitors of isogenic TIM10 control yeast, primary screen, counter-screen for tim10-1 yeast inhibitor project, luminescence, uHTS; S. cerevisiae TIM10 strain growth, BacTiter-Glo luminescence, 24 h; inhibition, % at 10 µM; 330,000 compounds, 1.4% hits;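 active means inhibition of 40% or more at the single tested concentration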;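 further: wild-type TIM10 isogenic control strain grown at permissive 25 °C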
tim23-1 inh: growth inhibitors of tim23-1 mutant yeast, primary screen, luminescence, uHTS; S. cerevisiae tim23-1 growth, BacTiter-Glo luminescence, 24 h; inhibition, % at 20 µM; 330,000 compounds, 1.3% hits; AID 463212, 2010;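 active means growth inhibition of the mutant yeast at or above 50%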;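 further: temperature-sensitive mutant grown at 25 °C; plate controls were DMSO-treated mutant yeast for no effect and medium wells lacking yeast for full effect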
Starred values were filed as active, the others as inactive; i = inactive; ? = inconclusive; . = no result shown; + = active, no number. In the library only some 3.7% were active in any assay of this set; here they are far more common.

SMILES	tim10-1 inh	Rce1 inhib	PfHsp90 yeast 2	TIM10 inh	tim23-1 inh
COc1cc2c(cc1OC)C(=O)N1[C@H]3c4ccccc4OC[C@@H]3[C@H](c3ccccc3)[C@]1(C)C(=O)N2	32.1	.	86.3*	25.0	36.9
C[C@@]12C(=O)Nc3ccc(F)cc3C(=O)N1[C@H]1c3ccccc3OC[C@@H]1[C@@H]2c1ccccc1	-2.8	.	+	-1.3	45.7
NS(=O)(=O)c1ccc(CNC(=O)c2ccncc2)cc1	3.4	i	6.4	4.8	12.1
Cc1csc(NC(=O)c2ccccc2O)n1	-18.5	+	-4.2	-6.9	-3.4
Cc1ccccc1NC(=O)CCS(=O)(=O)c1ccc(Br)s1	-3.1	i	8.6	3.2	11.7
Oc1ccc(C2=NN(c3ccccc3)C(c3ccc(F)cc3)C2)cc1 (configuration not stated)	-3.7	i	119.7*	12.0	25.7
O=C(N/N=C/C=C/c1ccc(Br)cc1)C(O)c1ccccc1 (configuration not stated)	15.5	i	2.8	3.3	4.4
N#Cc1ccc(CSc2nnc(-c3c[nH]c4ccccc34)n2-c2ccccc2)cc1	22.8	+	.	18.1	26.7
CCn1c(N2CCN(S(=O)(=O)c3ccccc3C(F)(F)F)CC2)nc2ccccc21	36.5	i	.	22.8	35.1
Cc1cccc(NC(=S)N2CCN(C(=O)c3ccco3)CC2)c1	7.3	i	-10.5	10.2	-1.1
COc1ccccc1C=NN=C(NN=Cc1ccccc1OC)NN=Cc1ccccc1OC	.	.	8.6	.	.
c1ccc(-c2nnc(-c3ccccc3)c(-c3c[nH]c4ccccc34)n2)cc1	30.6	i	15.7	11.1	21.4
Cc1cc(C)c2c3c(oc2n1)C(=O)N(c1cccc(Cl)c1)CC(=O)N3	8.6	i	13.8	17.0	18.8
CCN(CC)S(=O)(=O)c1cccc(-c2n[nH]c(=S)n2Cc2ccccc2)c1	2.5	+	-17.6	16.9	14.7
CCOC(=O)c1cc([N+](=O)[O-])cc([N+](=O)[O-])c1Sc1ncnc2nc[nH]c12	.	.	106.8*	.	.
O=S(=O)(c1ccccc1)c1nc(-c2ccco2)oc1N1CCCCC1	31.9	+	7.8	4.2	40.4
COc1ccc(NC(=O)COc2ccccc2)cc1NC(=O)c1ccco1	22.6	.	-2.7	-2.8	29.7
Cc1onc(-c2ccccc2)c1C(=O)NC(=S)NNC(=O)c1ccccc1O	8.8	i	100.9*	9.0	39.5
COc1cccc(-c2ccnc3[nH]n(-c4ccccc4)c(=O)c23)c1	-6.2	i	8.9	6.9	5.1
O=C(OCC(=O)N1CCN(C(=O)c2ccco2)CC1)c1cc(-c2ccccc2)nc2ccccc12	1.7	i	100.8*	8.8	40.0
COc1ccc(C(=O)/C=C/c2ccc(OC)cc2OC)c(O)c1	2.1	+	.	2.2	11.4
COc1ccc(OC)c(/C=N/NC(=O)c2[nH]ncc2Br)c1	-7.0	i	.	9.0	11.9
Cc1ccc(Nc2ccc3nonc3c2[N+](=O)[O-])cc1	12.2	i	-11.6	14.2	6.7
O=C(Nc1ccccc1)n1ccc(-c2ccc(-n3ccnc3)cc2)n1	-1.3	+	.	12.7	1.1
CCCn1c(O)c(N=NC(=O)c2cccnc2)c2cc(Br)ccc21	-12.2	i	21.4	20.7	-26.5
SMILES	tim10-1 inh	Rce1 inhib	PfHsp90 yeast 2	TIM10 inh	tim23-1 inh
Cc1cccc(C(=O)Nc2cccc(-c3ccc4nncn4n3)c2)c1	0.6	i	-16.3	17.4	-14.8
CCOC(=O)c1sc2nc(C3CC3)cc(-c3ccc(OC)cc3)c2c1N	32.2	+	-5.2	7.3	15.7
c1ccc(CCNc2ccnc3cc4ccccc4cc23)cc1	.	+	5.3	.	.
CSc1nc2ccc(NS(=O)(=O)c3ccccc3F)cc2s1	22.3	i	-8.0	24.5	35.3
Cc1ccccc1C(=O)NCC(=O)NCC1(N2CCOCC2)CCCCC1	0.1	i	8.8	-4.5	-8.0
CCOc1ccc(C(c2c(NC(=O)c3ccccc3)sc(C)c2C)N2CCN(CCO)CC2)cc1 (configuration not stated)	29.1	i	-4.3	24.7	25.8

High-throughput results (PubChem BioAssay)
